# Screens deposited in PubChem by Sanford-Burnham Center for Chemical Genomics.
# TROY signal inh: inhibitors of TROY-driven NF-kB signaling, primary screen, Q293 LMP1-TROYcd cells, NF-kB luciferase, uHTS; actives 0.98% (n = 360,000); AID 1347056, 2019; inhibition, % at 10 µM; Q293 LMP1-TROYcd NF-kB luciferase reporter, 4 h;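 active means compounds whose plate-normalised and pattern-corrected inhibition of the luciferase reporter signal at the single screening dose is 50% or more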
# KKLEB tox: cytotoxicity in KKLEB CF airway cells, primary screen, cytotoxicity control for CF NF-kB inhibitor project, cell-based, uHTS, fluorescence assay plates | KKLEB CF airway cells viability, ATPlite luminescence, overnight; hits give low values; cells stimulated with P. aeruginosa culture filtrate | activity change (cytotoxicity), % at 5 µM | actives 0.36% (n = 360,000);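 active means corrected activity change at or below -50% at 5 µM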
# HIF-2a inh: HIF-2a reporter inhibitors, primary screen, luminescence, 786-0 RCC cells; 786-0 RCC cells HIF-2a reporter, luciferase luminescence, overnight; inhibition, % at 18.8 µM; actives 0.72% (n = 360,000); AID 624352, 2012;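 active means inhibition of the luminescence signal of 40% or more relative to plate controls, in a single-dose primary screen at 18.75 µM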
# CF NFkB block: inhibitors of PAF-induced NF-kB signaling, primary screen, cell-based, GFP fluorescence, uHTS; AID 588850, 2011; actives 0.86% (n = 360,000); inhibition, % at 5 µM; KKLEB NF-kB-GFP reporter, GFP fluorescence overnight;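 active means at least 50% inhibition at 5 µM, scaled per plate between neutral and stimulator controls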;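 further: PAF is a Pseudomonas aeruginosa culture filtrate used as stimulus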
# TWEAK-Fn14 inh: inhibitors of TWEAK-Fn14 signaling, primary screen, luciferase reporter cells, uHTS; inhibition, % at 10 µM; TWEAK-stimulated Fn14 reporter cells, luciferase luminescence, 8 h; AID 1159606, 2016; actives 2% (n = 360,000); in the data active means inhibition above about 50%
# Peg3 promoter: Peg3 promoter-driven luciferase inhibitors, primary screen, cell-based, HeLa, luciferase luminescence; HeLa PEG-Prom luciferase reporter, overnight; inhibition, % at 20 µM; actives 1.7% (n = 360,000);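 active means inhibition of at least 50% at 20 µM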
# Mdm2-MdmX confirm: retested Mdm2-MdmX interaction blockers, confirmation, cell-based, luminescence, single concentration, set 2; shares compounds with HIF-2a inh; SaOS-2 split-luciferase Mdm2/MdmX complementation; inhibition, % at 8 µM; actives 99% (n = 740); AID 504601, 2011;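 active means mean inhibition of the luminescence signal across two replicates at or above 26 percent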
# HIF-2a inh conf: HIF-2a reporter inhibitor retest, confirmation, luminescence, 786-0 RCC cells | shares compounds with HIF-2a inh | HIF-2a luciferase reporter luminescence, overnight | inhibition, % at 18.8 µM | actives 56% (n = 1,800) | AID 651580, 2012;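 active means mean inhibition across four replicates of at least 40 percent at the single tested concentration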
# HIF-1a cs: HIF-1a luciferase reporter signal reduction – MiaPaCa-2 cells, single concentration, counter-screen for HIF-2a inhibitor project, confirmation | MiaPaCa-2 HIF-1a luciferase reporter, desferoxamine, overnight | actives 72% (n = 1,800) | inhibition, % at 18.8 µM | shares compounds with HIF-2a inh;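 active means mean inhibition of the reporter signal across four replicates at the single tested dose of 50% or more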
# A number is an active result; i = inactive; nt = not tested or not shown. In the library only some 4% were active in any assay of this set; here they are far more common.
SMILES,TROY signal inh,KKLEB tox,HIF-2a inh,CF NFkB block,TWEAK-Fn14 inh,Peg3 promoter,HIF-2a inh conf,HIF-1a cs,others
Nc1c(C(=O)Nc2nccs2)sc2nc(-c3cccs3)cc(C(F)(F)F)c12,i,i,i,i,i,i,nt,nt,
CC(C)C[C@@H](CN1CCCC1CN1C(=S)NC[C@@H]1Cc1ccccc1)N1C[C@H](Cc2ccc(O)cc2)N(CC2CCCCC2)C1=S (some centres not stated),i,nt,i,nt,i,nt,nt,nt,
O=C(O)c1ccc(Cl)c(S(=O)(=O)N2CCCC2)c1,i,i,41.4,i,i,i,i,i,
Cc1cc(C)nc(N(C#N)CC(=O)c2ccccc2)n1,i,i,i,i,i,i,nt,nt,
CCN(CC)S(=O)(=O)c1cccc(NC(=O)CN2C(=O)NC3(CCC(C)CC3)C2=O)c1 (configuration not stated),i,i,i,i,i,i,nt,nt,
C#CCN(C[C@@H]1[C@@H](OC(=O)NC2CC2)[C@@H](OC(=O)NC2CC2)CN(C(=O)OC(C)C)N1C(=O)OC(C)C)S(=O)(=O)c1ccc(C)cc1,i,i,i,i,i,i,nt,nt,
Cc1cccc(CS(=O)(=O)c2ncc(Cl)c(C(=O)Nc3nnc(C(C)C)s3)n2)c1,55,-87,82,92,101,106,nt,nt,Mdm2-MdmX confirm=103
Cc1ccc2cc(/C=N/NC(=O)c3ccc(F)cc3)c(Cl)nc2c1,i,i,i,i,i,i,nt,nt,
Cc1c([N+](=O)[O-])cnc(Sc2ccccc2)c1[N+](=O)[O-],63,i,50,52,84,i,48,84,
Oc1ccccc1-c1nc(NCCN2CCOCC2)c2ccccc2n1,i,i,i,i,i,i,nt,nt,
FC(F)(F)c1cnc(NNC(=S)Nc2ccccc2)c(Cl)c1,i,i,45,i,i,i,61,i,
Cc1cc(C)n(S(=O)(=O)/C=C/c2ccccc2)n1,i,i,i,i,i,i,nt,nt,Mdm2-MdmX confirm=93.2
O=C(/C(=C/c1ccc(Cl)cc1)c1nc2ccccc2[nH]1)c1cccs1,i,-61,93,98,i,106,nt,nt,Mdm2-MdmX confirm=102
CCCC(=O)NC(c1cccs1)c1cc(Cl)c2cccnc2c1O (configuration not stated),i,i,i,i,i,i,nt,nt,
O=c1c2ccccc2cnn1CCOc1ccccc1,72,i,54,i,97,i,64,71,
Cn1c(/C=C/c2ccc([N+](=O)[O-])o2)nc2ccccc2c1=O,i,i,75,i,i,110,i,105,Mdm2-MdmX confirm=102
CCOC(=O)c1nnc(-c2ccccc2)nc1Sc1c(Cl)cccc1Cl,i,i,63,i,i,64,i,65,
COc1cccc(-c2nnc(SCc3ccc(C#N)cc3)n2Cc2ccco2)c1,i,i,44,i,i,i,i,i,
COc1ccc(OC)c(-n2c(-c3cnccn3)n[nH]c2=S)c1,i,i,i,i,i,i,nt,nt,
Cc1sc2nc(C3CC3)nc(SCC(=O)N3c4ccccc4CC3C)c2c1C (configuration not stated),i,i,i,i,i,i,nt,nt,Mdm2-MdmX confirm=101
